Source: PubChem BioAssay (National Center for Advancing Translational Sciences (NCATS))
G9a block = inhibitors of human histone lysine methyltransferase G9a; AID 504332; Q96KQ7; hit rate 8.8% among 350,000; Potency, µM (highest dose often 102 µM), inactives show at the top dose activity, negative = inhibition, actives largely listed as inhibitors; G9a H3K9 monomethylation, AlphaScreen, 2 h; also: potency is read from the fitted curve at half-maximal effect; % is scaled to controls: 0 for no effect and ±100 for the full control effect; nearly all actives have a fitted effect of over 75% in size
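G9a (20 nM) preincubated 15 min RT with compounds, then 500 nM biotinylated H3K9 peptide and 20 uM SAM added; 2 h RT reaction. Monomethyl-H3K9 product detected by AlphaScreen with anti-H3K9me1 antibody, streptavidin donor and anti-rabbit IgG acceptor beads.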
BAZ2B block = inhibitors of human BAZ2B bromodomain. AlphaScreen BAZ2B-H3K14Ac peptide displacement. Potency, µM (top dose mostly 114 µM), without a hit: top-dose activity change, negative = inhibition, hits mostly inhibitors. hit rate 4.4% among 360,000; also: potency is read from the fitted curve at half-maximal effect; % is scaled to controls: 0 for no effect and ±100 for the full control effect; nearly all actives have a fitted effect of over 60% in size
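AlphaScreen displacement of biotin-H3(5-23)K14Ac peptide (50 nM final) from BAZ2B (50 nM final) in PBS pH 7.4, 0.01% Tween-20; complex preformed 30 min RT, then compounds (top 110 uM) 30 min RT, beads 20 min dark.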
HP1b binding inh = blocks HP1-beta chromodomain binding to methylated histone tails; AlphaScreen HP1-beta / biotin-H3K9me3 peptide binding; Potency, µM (doses to about 114 µM), without a hit: at the highest dose activity change, negative = inhibition, actives largely listed as inhibitors; hit rate 0.56% among 390,000; AID 540317; also: potency is read from the fitted curve at half-maximal effect; nearly all actives have a fitted effect of over 70% in size
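AlphaScreen: HP1-beta (50 nM) preformed 30 min with biotin-H3(1-18)K9me3 peptide (50 nM) in PBS pH 7.4, 0.01% Tween-20. Compound added for 30 min at RT, then streptavidin donor/nickel chelate acceptor beads (10 ug/mL) for 30 min.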
JMJD2A Tudor = JMJD2A Tudor domain (human) inhibition; O75164; AlphaScreen JMJD2A-Tudor / H3K4me3 peptide binding; Potency, µM (series often up to 114 µM), without a hit: at the top dose activity change, negative = inhibition, usual class: inhibitors; hit rate 4.4% among 390,000; also: potency is read from the fitted curve at half-maximal effect; % is scaled to controls: 0 for no effect and ±100 for the full control effect; nearly all actives have a fitted effect of over 50% in size
CtBP-E1A blk = blocks the CtBP interaction with E1A; AlphaScreen GST-E1A/His-CtBP binding, 1536-well; active compounds read low; activity change, % (test concentration not listed); hit rate 0.49% among 340,000; in the data active = activity change below about -65%; inconclusive = mostly about -30% to -63%; also: % is scaled to controls: 0 for no effect and ±100 for the full control effect
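GST-E1A and His-tagged CtBP (125 nM each as 5X stock) were preincubated with pin-transferred compound for 2 h at 37 °C in the dark, then glutathione donor and nickel acceptor beads were added for 1 h before AlphaScreen reading.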
Six1-Eya2 blk = inhibitors of human Six1/Eya2 interaction | AID 651725 | hit rate 0.56% among 360,000 | Q15475+O00167 | AlphaScreen GST-Six1/His-Eya2 binding, biochemical; active compounds read low | activity change, % (no concentration beside the values); in the data active = activity change below about -65%; inconclusive = mostly about -30% to -63%; also: % is scaled to controls: 0 for no effect and ±100 for the full control effect
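AlphaScreen with GST-Six1 and His-Eya2 (5X mix: 250 nM and 500 nM), glutathione donor and nickel acceptor beads; buffer 50 mM Tris pH 8.0, 300 mM NaCl, 1 mM TCEP; 1 h at 37 C in the dark.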
An asterisk follows results filed as active; ? = inconclusive; . = no result given; [ ] = another dose, or the depositor's remark. An excerpt weighted towards active compounds, which were near 10% of everything screened. Unless noted, calls follow the shape of the dose curve; as a rule, active = well fitted inhibition curve with a large enough effect; inconclusive = small, poorly fitted or top-dose-only effect; inactive = no such curve, though single readings can be large or run the other way.

SMILES	G9a block	BAZ2B block	HP1b binding inh	JMJD2A Tudor	CtBP-E1A blk	Six1-Eya2 blk
CSc1ccc(C2C(C#N)=C(N)Oc3c2ccc(=O)c2c(C)oc(C)c32)cc1 (centres undefined)	32µM*	?	?	56µM*	-16	?
CCOC(=O)c1c(NC(=O)c2ccc(Br)cc2)sc2c1CCCC2	10µM*	4%	?	-10%	.	.
CC(C)(C)C(=O)NCC12C=CC(O1)C1C(=O)N(c3ccccc3)C(=O)C12 (centres undefined)	1.6µM*	-2%	?	56µM*	12	3
Cc1ccc(NC(=O)c2sccc2SCc2cccc(C(F)(F)F)c2)cc1	25µM*	52%	144%	52%	42	31
CCN(C=NC1=NN(c2cccc(C(F)(F)F)c2)CC1)CC	?	50µM*	?	50µM*	-15	?
Cc1cc([N+](=O)[O-])cc(/C=N/n2c(C)nc3ccccc3c2=O)c1O	-37%	79µM*	33%	?	-86*	?
O=C(NC(=O)c1ccc(F)cc1F)Nc1ccc(Cl)cc1	45µM*	-10%	43%	-13%	8	6
O=C(CCS(=O)(=O)c1ccc(Br)cc1)Nc1ccc(Br)cc1F	?	50µM*	-25%	-35%[57.1 µM]	8	3
CCOc1ccccc1NC1=C(Cl)C(=O)N(Cc2ccccc2)C1=O	5%[12.7 µM]	?	-32%	-15%[11.4 µM]	-18	-22
COc1ccc2ccccc2c1CNC(C)c1ccccc1 (centres undefined)	20%[0.501 µM]	?	-5%	79µM*	.	10
CCCOc1ccc(C(=O)c2nc3c(n2O)CCCCC3)cc1	-20%[12.7 µM]	-5%	10%	?	-6	-5
CC(NCCOCCOc1ccccc1)c1ccccc1 (centres undefined)	9%[59 µM]	0%	32%	13%	-3	2
CC1=CC(C)(C)NC(=S)N1c1ccc(C)cc1C	6%[59 µM]	-19%	21%	-16%	-17	-7
CSc1ccc(/C=N/N2CCN(c3ccccc3)CC2)cc1	-28%	-13%	24%	-6%	8	-1
Cc1cccc(C(=O)n2c(=S)nc3cc(C)ccn32)c1	7.9µM*	-40%	-15%	40µM*	8	-2
O=c1[nH]cnc2c1sc1nc3c(c(-c4ccc(Cl)cc4)c12)CCC3	-4%[59 µM]	1%	24%	1%	-71*	?
O=C(CN1CCOCC1)N(c1ccccc1)c1ccc2ccccc2c1	50µM*	-27%	47%	-22%	-1	1
CCC(=O)Nc1ccc(C(=O)COC(=O)c2nc3nccc(C)n3n2)cc1	5%[12.7 µM]	10µM*	?	40µM*	6	-21
CCn1c2ccccc2c2cc(CN3CCN(Cc4cc(OC)ccc4O)CC3)ccc21	10µM*	20µM*	?	1µM*	?	?
CCOc1c(Br)cc(C(N)=O)cc1OC	-2%	-11%	-18%	56µM*	0	2
COc1ccc(/C=C2\CN(Cc3ccccc3)C/C(=C\c3ccc(OC)c(O)c3)C2=O)cc1O	45µM*	40µM*	?	?	-5	-2
O=C(C(Cc1ccccc1)NS(=O)(=O)c1cccc2cccnc12)N1CCc2ccccc21 (centres undefined)	-2%	-6%	32%	-21%	3	-4
S=C1NC(c2cccs2)=CC(c2ccc(Br)cc2)N1 (centres undefined)	16µM*	?	-16%	?	19	0
S=c1ncc2[nH]c(=S)[nH]c2[nH]1	.	.	?	11µM*	0	-21
Cc1cc(Cl)cc2c1NC(=O)[C@]21[C@@H]2C(=O)N(Cc3ccccc3)C(=O)[C@@H]2[C@@H]2CCCN21	?	?	-11%	?	-4	-8
SMILES	G9a block	BAZ2B block	HP1b binding inh	JMJD2A Tudor	CtBP-E1A blk	Six1-Eya2 blk
CC(OC(=O)c1cc(=O)[nH]c2ccccc12)C(=O)NCc1ccccc1 (centres undefined)	-45%	-5%	19%	1%	0	-10
CCOC(=O)c1cnc(N2CCN(c3ccc(OC)cc3)CC2)c2ccccc12	14µM*	?	1%[57 µM]	?	.	.
CCc1nc(Nc2ccccc2F)c2oc3ccccc3c2n1	50µM*	56µM*	35%	-4%	8	22
Cc1cccc(NC(=O)c2nc[nH]c2C(=O)N[C@H](C)CO)c1	.	.	.	.	-2	-2
O=C(NCC1CCCO1)c1ccc(NS(=O)(=O)c2cccs2)cc1 (centres undefined)	35µM*	-34%	10%	?	-24	0
Cc1cc(C)c(S(=O)(=O)NCCCn2ccnc2)cc1C	-3%[0.501 µM]	?	29%	-16%	1	-11
CCN(CC)c1ncnc2c1cnn2-c1cc(Cl)ccc1C	-3%[59 µM]	12%	39%	-13%	.	.
COc1ccc(CNC2CCCc3ccccc32)c(OC)c1 (centres undefined)	.	4%	?	50µM*	-4	-4
COc1ccc(C)cc1NC(=O)c1ccc(NS(=O)(=O)c2cccs2)cc1	?	-7%	-19%	-16%	-11	-21
CC1(C(=O)NCc2ccco2)Cc2c(-c3cccc(C(N)=O)c3)ccnc2O1 (centres undefined)	.	.	.	.	1	-6
CN(C)c1ccc2c(c1)OC(N)=C(C#N)C2c1cccc(F)c1 (centres undefined)	45µM*	?	?	50µM*	-15	-14
Cc1cc(C)cc(-n2ccnc2SCC(=O)Nc2cccc3ccccc23)c1	13µM*	7.1µM*	?	22µM*	.	.
O=S(=O)(c1ccc(NC(=S)NCCc2ccccc2)cc1)N1CCOCC1	22%[59 µM]	-8%	42%	-6%	-18	-10
Cc1cccc(N2CCN(C(=O)CN3C(=O)NC(C)(C4CC4)C3=O)CC2)c1C (centres undefined)	56µM*	12%	17%	-16%	-5	5
CCc1ccccc1OCCCCN1CCCC1	16µM*	?	-45%	7.9µM*	1	-3
COc1ccc(C(=O)NC2CCSc3ccccc32)cc1 (centres undefined)	20%	-20%	17%	-7%	1	-5
CN(CC(=O)Nc1cccc(F)c1)C(=O)c1ccc2c(c1)CC(c1ccccc1)OC2=O (centres undefined)	14µM*	?	-2%	?	-21	-5
CC(C)COc1ccc(C(=O)N2CCC(c3nc4ccccc4s3)CC2)cc1	-10%[59 µM]	5%	43%	-5%	.	.
COc1cccc(NC(=O)CCC(=O)Nc2cc(OC)c(NC(=O)c3cccs3)cc2OC)c1	11%	-13%	-3%	-24%	-82*	-69*
Cc1ccc(-c2cc(C(=O)Nc3nccs3)c3ccccc3n2)o1	4.5µM*	-36%	17%	?	-3	?
O=[N+]([O-])c1cccc(N=Nc2ccc(O)cc2O)c1	.	.	-12%[57 µM]	?	-13	-15
CC(C)N1CCc2c(sc(NC(=O)c3ccc(S(=O)(=O)N4CCCCC4C)cc3)c2C(N)=O)C1 (centres undefined)	-19%	50µM*	11%	-20%	-1	1
COc1ccc2cc(C(c3nnnn3Cc3ccccc3)N3CCCCCC3)c(=O)[nH]c2c1 (centres undefined)	13µM*	-2%	29%	-17%	4	0
